The values below come from PubChem BioAssay.

Active and inactive are the calls of the source. Unless noted, the rule behind the calls is not given here.

Assay [1] can be described thus: compounds binding Alexa647 anti-His antibody – biochemical, small-molecule microarray, 635 nm fluorescence, artefact control for SMM control protein annotation, primary screen (AID 1128).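 Note: score merges feature fluorescence with signal-to-noise for each printed compound spot.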 The note with it: higher = more signal.
In assay [2] the test system is Human papillomavirus type 1a E7 protein (residues 1-88). In words: HPV1a E7 small-molecule binders, primary screen, biochemical, small-molecule microarray, residues 1-88, 635 nm (AID 1129). The following applies: small-molecule microarray binding, fluorescence 635 nm; higher = more signal.
Assay [3] addresses Focal adhesion kinase 1 (Homo sapiens) (UniProt Q05397). In words: PTK2 protein binding on printed compound slides – biochemical, small-molecule microarray, 635/667 nm fluorescence, BSA, DTT, primary screen (AID 1130).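 Note: composite of spot emission at 667 nm and signal to noise over triplicate slides.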 The note with it: 635 nm fluorescence, higher = more signal.
Assay [4] deals with Fibrinogen (Alexa647-labelled). In words: Alexa647-fibrinogen binding to printed small molecules – biochemical, small-molecule microarray, 635/667 nm fluorescence, artefact control for SMM control-protein annotation, profiling panel (AID 1131).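 Note: z-score merges 667 nm fluorescence with per-spot signal-to-noise over triplicate slides.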 The note with it: fibrinogen-A647 binding fluorescence, higher = more signal.
For assay [5], the target named is Follistatin (Homo sapiens) (UniProt P19883). In words: FST protein binding to printed compounds – biochemical, small-molecule microarray, 635/667 nm fluorescence, primary screen (AID 1132). The note with it: 635 nm fluorescence, higher = more signal.
Follistatin (Homo sapiens), sequence (P19883 whole entry, looked up): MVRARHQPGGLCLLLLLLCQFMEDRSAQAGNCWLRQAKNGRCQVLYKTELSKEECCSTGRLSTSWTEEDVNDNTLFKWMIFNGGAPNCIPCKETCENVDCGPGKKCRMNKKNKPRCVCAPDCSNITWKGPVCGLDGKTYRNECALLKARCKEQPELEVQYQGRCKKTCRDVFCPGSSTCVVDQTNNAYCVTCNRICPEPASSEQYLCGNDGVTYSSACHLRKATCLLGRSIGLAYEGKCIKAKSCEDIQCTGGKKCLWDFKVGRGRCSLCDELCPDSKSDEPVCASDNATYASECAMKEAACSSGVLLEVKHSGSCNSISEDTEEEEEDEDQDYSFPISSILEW
Assay [6] has as its target Fibroblast growth factor 2 (Homo sapiens) (UniProt P09038). Description: basic fibroblast growth factor binding to printed compounds – biochemical, small-molecule microarray, 635/667 nm fluorescence, primary screen (AID 1133). The note with it: FGF2, fluorescence 635/667, higher = more signal.
A short description of assay [7]: JC-1 mitochondrial potential readout, lung cancer cells – cell-based, A549, JC-1 fluorescence, basal, 24 h, 100 nL, profiling panel (AID 1138).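 Note: A549 lung adenocarcinoma cells under basal conditions with no added stimulus; test concentration not given here.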 The following applies: higher = more signal.
Assay [8] concerns Lefty1. In words: Lefty1 protein binding to printed compounds – biochemical, small-molecule microarray, 635/667 nm fluorescence, primary screen (AID 1139). The following applies: fluorescence 635/667, higher = more signal.
The test system of assay [9] is wheat germ agglutinin (Triticum aestivum), Alexa647-labelled. In words: Alexa647-WGA lectin binding to printed small molecules – biochemical, small-molecule microarray, 635/667 nm fluorescence, artefact control for SMM control-protein annotation, profiling panel (AID 1140).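 Note: score merges 667 nm feature emission with signal to noise over triplicate slides.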 The note with it: WGA-A647 binding, 635 nm fluorescence, higher = more signal.
For assay [10], the target named is Luciferin 4-monooxygenase (Photinus pyralis) (UniProt P08659). In words: inhibition of purified Photinus pyralis luciferase – biochemical, luminescence, purified enzyme, 2006 set, primary screen (AID 1141).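 Note: cell-free assay with purified firefly luciferase at 100 ng per well in PBS; test concentration not given here.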 The following applies: purified firefly luciferase, SteadyGlo luminescence, 30 min; higher = more signal, called active from +8 up or from −8 down.
Luciferin 4-monooxygenase (Photinus pyralis), sequence (P08659 whole entry, looked up): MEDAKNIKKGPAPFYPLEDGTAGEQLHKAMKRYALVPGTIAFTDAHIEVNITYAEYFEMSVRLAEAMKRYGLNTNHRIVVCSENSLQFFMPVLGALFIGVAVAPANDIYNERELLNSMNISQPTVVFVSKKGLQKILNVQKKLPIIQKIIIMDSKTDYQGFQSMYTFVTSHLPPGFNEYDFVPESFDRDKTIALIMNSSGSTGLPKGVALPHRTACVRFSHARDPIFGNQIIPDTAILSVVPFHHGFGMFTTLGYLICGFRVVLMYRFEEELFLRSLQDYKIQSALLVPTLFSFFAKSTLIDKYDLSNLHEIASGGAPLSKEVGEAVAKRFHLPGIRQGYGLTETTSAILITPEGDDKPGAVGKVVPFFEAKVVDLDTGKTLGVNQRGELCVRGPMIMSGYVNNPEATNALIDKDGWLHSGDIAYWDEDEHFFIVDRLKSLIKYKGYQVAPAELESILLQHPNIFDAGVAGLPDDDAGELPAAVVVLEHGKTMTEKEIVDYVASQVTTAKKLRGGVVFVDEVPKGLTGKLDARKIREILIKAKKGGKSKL
Assay [11] has as its system Wnt5a (protein binding on small-molecule microarray). In words: small molecules binding Wnt5a protein – biophysical, small-molecule microarray, 635/667 nm fluorescence, primary screen (AID 1142).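 Note: fluorescence read at 667 nm with signal to noise per printed feature.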 The note with it: 635 nm fluorescence, higher = more signal.
The nature of assay [12]: ATP-based viability of Huh7 replicon cells – cell-based, CellTiter-Glo luminescence, basal, 48 h, cytotoxicity control for HCV replication inhibitor project, primary screen (AID 1143).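 Note: Huh7 hepatoma cells carrying a hepatitis C replication reporter with no stimulus; test concentration not given here.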 The following applies: higher = more signal, called active from +8 up or from −8 down.
A short description of assay [13]: Pseudomonas biofilm growth suppression – PAO1 strain, BacTiter-Glo luminescence, LB-PBS, primary screen (AID 1144). The following applies: P. aeruginosa PAO1 biofilm, 12 h, higher = more signal.
Assay [14] in a line: basal CRE-LacZ reporter activity in PC12 – cell-based, unstimulated, primary screen (AID 1145). The note with it: no forskolin, luminescence, 4.5 h, higher = more signal, called active from +8 up or from −8 down.
Assay [15] can be described thus: forskolin-driven CRE-LacZ activity in PC12 – cell-based, CRE-LacZ reporter, forskolin-stimulated, primary screen (AID 1146).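 Note: PC12 cells with 6xCRE LacZ reporter stimulated by forskolin 10 µM; beta-galactosidase reporter signal reflecting CREB driven transcription.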 The following applies: luminescence, 4.5 h, higher = more signal, called active from +8 up or from −8 down.
In assay [16] the target is Streptavidin (Streptomyces avidinii) (UniProt P22629). Description: compounds binding control protein streptavidin – biophysical, small-molecule microarray, 635/667 nm fluorescence, artefact control for SMM compound annotation, primary screen (AID 1147).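 Note: signal reflects streptavidin binding to arrayed compounds as a control protein.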 The note with it: higher = more signal.
Streptavidin (Streptomyces avidinii), sequence (P22629 whole entry, looked up): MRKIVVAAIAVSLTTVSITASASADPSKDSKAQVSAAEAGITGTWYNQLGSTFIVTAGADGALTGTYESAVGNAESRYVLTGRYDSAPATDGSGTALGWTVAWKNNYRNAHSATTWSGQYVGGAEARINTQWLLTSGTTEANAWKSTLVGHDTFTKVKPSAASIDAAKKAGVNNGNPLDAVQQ
The nature of assay [17]: probe aInhba binding on compound microarray – biochemical, small-molecule microarray, 635/667 nm fluorescence, primary screen (AID 1148).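 Note: score merges 667nm spot fluorescence with signal-to-noise for antibody binding to printed compounds.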 The following applies: higher = more signal.
For assay [18], the target named is Torsin-1A (Homo sapiens) (UniProt O14656). In words: TOR1A wild-type binding on microarray – cell lysate, small-molecule microarray, lysate, 635/667 nm, primary screen (AID 1149). The note with it: COS7 hTOR1A-WT lysate, 635 nm fluorescence, higher = more signal.
Torsin-1A (Homo sapiens), sequence (O14656 whole entry, looked up): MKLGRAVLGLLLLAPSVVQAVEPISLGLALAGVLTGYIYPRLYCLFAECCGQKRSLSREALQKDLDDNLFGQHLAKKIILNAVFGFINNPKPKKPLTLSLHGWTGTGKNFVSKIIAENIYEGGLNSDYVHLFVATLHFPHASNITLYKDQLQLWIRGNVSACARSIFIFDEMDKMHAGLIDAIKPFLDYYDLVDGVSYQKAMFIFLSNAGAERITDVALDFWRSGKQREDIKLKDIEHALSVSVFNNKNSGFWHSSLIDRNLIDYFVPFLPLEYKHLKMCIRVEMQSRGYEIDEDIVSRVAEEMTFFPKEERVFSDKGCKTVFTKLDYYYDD
The target is the same in assay [19]. Description: torsin A mutant lysate binding on microarrays – cell lysate, small-molecule microarray, COS7 lysate, 635/667 nm fluorescence, primary screen (AID 1150).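 Note: score pools 667 nm emission and signal to noise measuring lysate protein binding.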 The note with it: COS7 hTOR1A mutant lysate, 635 nm fluorescence, higher = more signal.
The subject of assay [20] is Sonic hedgehog protein (Shh). Description: Sonic hedgehog microarray binding compounds – biochemical, small-molecule microarray, 635/667 nm fluorescence, primary screen (AID 1151).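 Note: Shh protein binding to compounds spotted on small-molecule microarray slides; score combines spot fluorescence intensity with signal-to-noise across triplicate slides.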 The note with it: 635 nm fluorescence, higher = more signal.

Fibroblast growth factor 2 (Homo sapiens), sequence (P09038 whole entry, looked up): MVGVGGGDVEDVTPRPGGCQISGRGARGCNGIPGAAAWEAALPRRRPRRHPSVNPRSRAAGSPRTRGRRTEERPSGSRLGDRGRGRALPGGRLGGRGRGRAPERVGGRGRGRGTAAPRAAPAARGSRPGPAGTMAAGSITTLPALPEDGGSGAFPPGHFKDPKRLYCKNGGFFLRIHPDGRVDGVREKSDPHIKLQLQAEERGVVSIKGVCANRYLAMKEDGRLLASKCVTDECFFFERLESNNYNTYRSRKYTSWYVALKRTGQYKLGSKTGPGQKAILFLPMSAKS
Focal adhesion kinase 1 (Homo sapiens), sequence (Q05397 whole entry, looked up): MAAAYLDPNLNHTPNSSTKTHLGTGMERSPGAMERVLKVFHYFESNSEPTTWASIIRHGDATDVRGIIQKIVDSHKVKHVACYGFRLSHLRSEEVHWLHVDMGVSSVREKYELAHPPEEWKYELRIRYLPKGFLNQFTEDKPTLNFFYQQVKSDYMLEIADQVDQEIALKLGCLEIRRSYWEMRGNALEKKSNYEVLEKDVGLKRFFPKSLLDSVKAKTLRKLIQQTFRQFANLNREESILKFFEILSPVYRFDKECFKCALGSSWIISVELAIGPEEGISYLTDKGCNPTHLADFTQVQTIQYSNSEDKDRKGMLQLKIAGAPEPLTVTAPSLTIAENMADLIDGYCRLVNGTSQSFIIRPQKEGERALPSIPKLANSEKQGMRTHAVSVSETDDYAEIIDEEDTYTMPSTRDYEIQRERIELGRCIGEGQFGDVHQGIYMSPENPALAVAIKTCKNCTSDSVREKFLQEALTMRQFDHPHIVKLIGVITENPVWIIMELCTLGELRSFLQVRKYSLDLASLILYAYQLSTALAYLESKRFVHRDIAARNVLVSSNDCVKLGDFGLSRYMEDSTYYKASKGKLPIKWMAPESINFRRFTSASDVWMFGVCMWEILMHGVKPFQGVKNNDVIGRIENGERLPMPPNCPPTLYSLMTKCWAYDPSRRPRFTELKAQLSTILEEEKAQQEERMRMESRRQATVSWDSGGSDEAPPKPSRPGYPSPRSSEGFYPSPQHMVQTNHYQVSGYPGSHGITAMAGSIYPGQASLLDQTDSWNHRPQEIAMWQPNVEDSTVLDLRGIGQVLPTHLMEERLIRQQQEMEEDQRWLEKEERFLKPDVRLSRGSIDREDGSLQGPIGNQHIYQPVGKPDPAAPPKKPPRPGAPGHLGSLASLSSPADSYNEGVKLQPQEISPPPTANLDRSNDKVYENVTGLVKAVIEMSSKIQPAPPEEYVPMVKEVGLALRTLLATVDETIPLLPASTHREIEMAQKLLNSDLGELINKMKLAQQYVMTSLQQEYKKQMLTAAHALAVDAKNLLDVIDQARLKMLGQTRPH

In the case of `CCOC(=O)C[C@H]1[C@H](OC(=O)c2ccccc2-c2ccccc2)[C@@H](NC(=O)c2ccc3ccccc3c2)c2cc(OCCCO)ccc2N1C(=O)c1ccc2ccccc2n1`, the composite z-score was 0.0868 in assay [1]; 0.635 in assay [2]; -0.0301 in assay [3]; 0.0467 in assay [4]; 0.874 in assay [5]; 0.306 in assay [6]. The composite z-score in assay [8] was 0.543; in [9] it was 0.119; in assay [11], 0.0952; in assay [16] it was 0.162; in assay [17], -0.0087; in assay [18], 0.335. The composite z-score in assay [19] came out at 0.0486; in [20], 0.575. Moreover, the z-score in assay [7] was 0.988; in assay [10] it was 0.667 (inactive); in assay [12], 0.0364 (inactive); in assay [13], -0.756 (inactive); in assay [14], 0.311 (inactive); in assay [15] it was 0.429 (inactive).
For the compound `COc1ccc([Si](C)(C)[C@@H]2[C@@H](CC(=O)N3CCC[C@H]3CO)O[C@]3(C(=O)N(C)c4c(Br)cc(C)cc43)[C@H]2C)cc1`, the composite z-score in assay [1] worked out at 0.437; in assay [2], 1.15; in assay [3], 0.393; in assay [4], 0.935; in assay [5], 1.17; in assay [6] it was 0.987. The composite z-score in assay [8] was 1.19; in assay [9], 0.0832; in assay [11], 0.29; in assay [16], 0.367; in [17] it was -0.103; in assay [18], 0.178. For the same compound, the figures for the composite z-score in [19] and in assay [20] were 0.67 and 1.43, respectively. The z-score in assay [7] was 0.66; in [10] it was -0.297 (inactive); in assay [12] it was -2.39 (inactive); in [13] it was 0.74 (inactive); in [14] it was 6.67 (inactive); in [15] it was 0.157 (inactive).
As to `Cc1ccc(S[C@]2(C(=O)O)CC(=O)N(C3Cc4ccccc4C3)[C@@H]2c2ccc(CO)cc2I)cc1`, the composite z-score in assay [1] is 0.198; in assay [2], 0.27; in [3], 0.148; in [4], 0.439; in [5] it was 1.09; in assay [6], -0.499. The composite z-score in assay [8] was -0.936; in assay [9], 0.513; in assay [11], -0.227; in assay [16], 0.103; in assay [17], -0.0791; in [18], -0.594. In addition, the composite z-score in [19] was -0.584; in assay [20], -0.439. Further, the z-score in [7] is 0.478; in assay [10] it was 0.285 (inactive); in assay [12], -1.02 (inactive); in assay [13], -0.138 (inactive); in assay [14], -0.062 (inactive); in assay [15], -0.097 (inactive).
For `COc1cc2c(cc1O)C(C)N(Cc1cccc(OC(F)(F)F)c1)CC2` (stereo not given), the composite z-score in [1] is 1.72; in [2], 1.13; in assay [3], -0.135; in [4] it was 0.966; in assay [5], 0.659; in [6] it was -0.258. In addition, the composite z-score came to 0.108 in assay [8]; 0.984 in assay [9]; 0.475 in [11]; 0.395 in assay [16]; 0.0528 in assay [17]; 1.7 in assay [18]. Also, the results for the composite z-score in assay [19] and in assay [20] were 1.91 and 0.204, respectively. Also, the z-score in assay [7] was -0.681; in [10] it was 1.35 (inactive); in assay [12], -0.842 (inactive); in assay [13], -0.334 (inactive); in [14] it was 0.506 (inactive); in assay [15] it was 1.66 (inactive).
With `COC(=O)[C@@]1(Cc2ccccc2)[C@H]2c3cc(C(=O)N(C)C)n(Cc4c(-c5ccccc5)noc4C)c3C[C@H]2CN1C(=O)c1ccccc1`, the composite z-score is 2.29 in assay [1]; 1.22 in [2]; 1.21 in assay [3]; 0.968 in assay [4]; 0.212 in assay [5]; -0.533 in assay [6]. For the same compound, the composite z-score in assay [8] is -0.579; in assay [9], 1.17; in [11] it was 0.235; in [16] it was 1.47; in assay [17], 0.308; in [18], 0.301. The composite z-score in [19] was 0.584; in assay [20], -0.141. Besides, the z-score in assay [7] was 0.582; in assay [10], 1.49 (inactive); in assay [12], -2.2 (inactive); in assay [13], -0.0247 (inactive); in [14] it was 0.201 (inactive); in assay [15], -0.732 (inactive).
